Screening data from PubChem.
Only some compounds are listed: those with a hit (about 1.5% of all), similar ones and a draw of the others.
TLR9-MyD88 block: inhibitors of TLR9-MyD88 association in cells, primary screen, cell-based, CHO, BLA complementation, fluorescence | actives 0.21% (n = 340,000) | CCF4 FRET ratio | AID 504734, 2011 | inhibition, % at 4.98 µM;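 active = inhibition above the mean over all tested compounds plus 3 SD, cut at about 21% in these data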;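 also: 0% = DMSO only wells and 100% = clavulanate BLA inhibitor control wells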
Myeloid diff 2: induction of myeloid progenitor differentiation, primary screen, cell-based, flow cytometry, MLPCN library. ER-HoxA9 myeloid progenitors, lysozyme-GFP differentiation. calls only at 10 µM. actives 1% (n = 360,000). AID 624256, 2012;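 active = normalized GFP-positive differentiation at or above the plate's own cutoff, the solvent-only control mean plus 3 SD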;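 also: cells exposed to compound for four days before flow analysis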
TLR4-MyD88 BLA: inhibitors of TLR4-MyD88 association in cells, primary screen, cell-based, HeLa CL3-4, BLA complementation, FRET ratio; HeLa CL3-4 TLR4/MyD88 BLA complementation; inhibition, % at 8.4 µM; actives 0.18% (n = 200,000); Toll-like receptor 4 (Homo sapiens) + Myeloid differentiation primary response protein …; in the data active = inhibition above about 25%;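 also: 0% = vehicle and 100% = reference inhibitor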
NOD2-RIPK2 inh: NOD2-RIPK2 binding disruptors in cells, primary screen, fluorescence, CHO cells, BLA complementation | inhibition, % at 4.98 µM | actives 0.38% (n = 360,000) | CCF4 ratio | Receptor-interacting serine/threonine-protein kinase 2 (Homo sapiens), O43353 | AID 624267, 2012; in the data active = inhibition above about 21%;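 also: 0% = vehicle only and 100% = reference blocker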
Target sequence (O43353 whole entry, looked up): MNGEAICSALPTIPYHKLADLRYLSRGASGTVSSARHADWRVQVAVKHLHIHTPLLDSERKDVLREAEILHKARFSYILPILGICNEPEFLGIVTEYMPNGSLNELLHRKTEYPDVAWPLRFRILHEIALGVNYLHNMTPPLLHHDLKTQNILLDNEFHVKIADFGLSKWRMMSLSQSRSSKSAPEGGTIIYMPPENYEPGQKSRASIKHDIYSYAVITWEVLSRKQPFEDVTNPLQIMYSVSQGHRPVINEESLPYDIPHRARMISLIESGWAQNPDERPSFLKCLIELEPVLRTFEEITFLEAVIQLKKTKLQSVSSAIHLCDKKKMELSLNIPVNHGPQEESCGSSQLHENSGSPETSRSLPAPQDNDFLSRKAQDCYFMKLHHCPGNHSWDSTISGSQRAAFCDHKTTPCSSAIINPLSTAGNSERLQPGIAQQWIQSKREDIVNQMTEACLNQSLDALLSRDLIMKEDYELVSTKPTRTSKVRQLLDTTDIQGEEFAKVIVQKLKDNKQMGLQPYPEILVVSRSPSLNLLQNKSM
Myeloid diff CP1: inducers of myeloid progenitor differentiation, confirmation, cell-based, GFP/Mac1 flow cytometry, cherry pick 01 | shares compounds with Myeloid diff 2 | ER-HoxA9 myeloid progenitors, GFP/Mac1 double-positive flow | calls only | actives 2% (n = 2,300) | AID 651706, 2012;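 active = share of green or green-and-red cells above 9 and 9% in run 1 or 4 and 3% in run 2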
GFP autofluor: flagged as fluorescent in myeloid differentiation counter-screen. shares compounds with Myeloid diff 2. fluorescence response, % (no concentration beside the values). actives 7.4% (n = 2,300). ER-HoxA9 myeloid progenitors, no estrogen, GFP autofluorescence flow cytometry; vehicle wells 0%, positive control 100%;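 active = over 5% cells positive for green fluorescent reporter, or over 2% positive for both it and APC stain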;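 also: range taken on the double positive population between DMSO and positive control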
Active calls of the source: *.

How did Cc1nc(SCC(=O)c2cc3ccccc3oc2=O)c(C#N)c(-c2ccccc2)c1C(=O)Nc1ccccc1 do in these assays?
TLR9-MyD88 block: -4; Myeloid diff 2: inactive; TLR4-MyD88 BLA: -12; NOD2-RIPK2 inh: -7; Myeloid diff CP1: inactive; GFP autofluor: 0

What do the screens show for `CCOC(=O)[C@H]1[C@H]2COc3cc(OC)ccc3[C@@H]2N2C(=O)CN(CCc3c[nH]c4ccccc34)C(=O)[C@@]12C`?
TLR9-MyD88 block: -3; Myeloid diff 2: inactive; NOD2-RIPK2 inh: -3; Myeloid diff CP1: inactive; GFP autofluor: 0

What do the screens show for `Cc1nn(-c2ccccc2)c2sc(C(=O)NNC(=O)COc3cccc4ccccc34)cc12`?
TLR9-MyD88 block: 4; Myeloid diff 2: inactive; TLR4-MyD88 BLA: 17; NOD2-RIPK2 inh: -5

Results for CCC(C)[C@H](NC(=O)NCc1ccccc1Cl)C(=O)OC (stereo not given in full) ?
TLR9-MyD88 block: -2; Myeloid diff 2: inactive; TLR4-MyD88 BLA: -18; NOD2-RIPK2 inh: 3; Myeloid diff CP1: inactive; GFP autofluor: 0

Results for c1ccc(Cn2nnc3c(N4CCCC4)ncnc32)cc1 ?
TLR9-MyD88 block: -2; Myeloid diff 2: active; TLR4-MyD88 BLA: 13; NOD2-RIPK2 inh: 6; Myeloid diff CP1: inactive; GFP autofluor: 0

What do the screens show for `CC(Sc1nc(-c2ccccc2)c(-c2ccccc2)[nH]1)C(=O)NCC1CCCO1` (stereo not given)?
TLR9-MyD88 block: 0; Myeloid diff 2: inactive; NOD2-RIPK2 inh: 3

Results for CC1CCCN(c2sc(S(C)(=O)=O)nc2S(=O)(=O)c2ccc(Cl)cc2)C1 (stereo not given) ?
TLR9-MyD88 block: -2; Myeloid diff 2: inactive; NOD2-RIPK2 inh: -4

How did CC(=O)c1ccc(N2Cc3ccccc3/C2=N\C(=O)Nc2ccc(Cl)cc2)cc1 do in these assays?
TLR9-MyD88 block: -7; Myeloid diff 2: inactive; TLR4-MyD88 BLA: 5; NOD2-RIPK2 inh: -11; Myeloid diff CP1: inactive; GFP autofluor: 0

What do the screens show for `CC(=O)Nc1ccc(NC(=O)CSc2ccc(-c3cccnc3)nn2)cc1`?
TLR9-MyD88 block: 5; Myeloid diff 2: inactive; NOD2-RIPK2 inh: -9

What do the screens show for `COc1ccc(CNC(=O)CC[C@H]2O[C@@H](n3cnc4c(NC(=O)c5ccccc5)ncnc43)[C@H](O)[C@@H]2O)cc1`?
Myeloid diff 2: inactive; NOD2-RIPK2 inh: -4

How did O=C(NCn1cnccc1=O)c1ccccc1 do in these assays?
TLR9-MyD88 block: 6; Myeloid diff 2: inactive; TLR4-MyD88 BLA: -1; NOD2-RIPK2 inh: 3

Results for COc1ccc(NC(=O)c2cc(C3CCCCN3C(=O)c3cc(OC)c(C)c(OC)c3)on2)c(C)c1 (stereo not given) ?
Myeloid diff 2: inactive; NOD2-RIPK2 inh: -7

What do the screens show for `COc1ccc(NC(=O)C(C2CC2)n2c(=O)c(-c3ccccc3)nc3ccccc32)cc1` (stereo not given)?
Myeloid diff 2: inactive; NOD2-RIPK2 inh: -4

What do the screens show for `Cc1cccc(Cn2ncc(Cl)c(Cl)c2=O)c1`?
TLR9-MyD88 block: 12; Myeloid diff 2: inactive; TLR4-MyD88 BLA: 19; NOD2-RIPK2 inh: 1; Myeloid diff CP1: inactive; GFP autofluor: 0

What do the screens show for `Cc1nc2cc(Oc3nc(NCCN(C)C)nc4ccsc34)ccc2s1`?
Myeloid diff 2: active; NOD2-RIPK2 inh: 5; Myeloid diff CP1: inactive; GFP autofluor: 0

How did CC(=O)Nc1sc(N/N=C/c2ccc(C)cc2)nc1-c1ccc(C)cc1 do in these assays?
TLR9-MyD88 block: -5; Myeloid diff 2: inactive; NOD2-RIPK2 inh: -3

What do the screens show for `NC(=O)CSc1ncc(-c2ccccc2)[nH]1`?
TLR9-MyD88 block: -9; Myeloid diff 2: inactive; TLR4-MyD88 BLA: 3; NOD2-RIPK2 inh: -7

Results for COc1ccc(NC(=O)N(C)[C@H]2C[C@H]3c4[nH]c5ccc(-c6ccc(OC)cc6)cc5c4CCN3C[C@H]2[C@H](C)O)cc1 ?
TLR9-MyD88 block: 13; Myeloid diff 2: inactive; NOD2-RIPK2 inh: 4

What do the screens show for `COC(=O)c1ccc(NC(=O)c2cc(-c3ccccn3)nc3ccccc23)cc1`?
TLR9-MyD88 block: -2; Myeloid diff 2: active; TLR4-MyD88 BLA: 5; NOD2-RIPK2 inh: -3; Myeloid diff CP1: inactive; GFP autofluor: 0

Results for Cc1ccccc1CN1C(=O)CN(S(C)(=O)=O)CC1(C)C(=O)NCc1ccccc1 (stereo not given) ?
Myeloid diff 2: inactive; NOD2-RIPK2 inh: -13

What do the screens show for `O=c1nc2n(c3ccc([N+](=O)[O-])cc13)CCCCC2`?
TLR9-MyD88 block: -10; Myeloid diff 2: inactive; TLR4-MyD88 BLA: -11; NOD2-RIPK2 inh: 4

What do the screens show for `COc1cc(NC(=O)c2cc(S(=O)(=O)N3CCCCC3)ccc2N2CCOCC2)cc(OC)c1`?
TLR9-MyD88 block: 2; Myeloid diff 2: active; NOD2-RIPK2 inh: -3; Myeloid diff CP1: inactive; GFP autofluor: 2

What do the screens show for `CC(C)(C)OC(=O)N[C@@H](Cc1ccccc1)c1nnc(SCC(N)=O)o1`?
TLR9-MyD88 block: -16; Myeloid diff 2: inactive; NOD2-RIPK2 inh: -4

What do the screens show for `COC(=O)[C@]12CCCCC=C1N(Cc1cccc3ccccc13)C(=O)[C@H](CC(=O)NCC1CCCCC1)C2`?
Myeloid diff 2: inactive; NOD2-RIPK2 inh: -11

How did Cc1ccc([C@@H]2C[C@H]3[C@@H](CN2S(=O)(=O)c2ccc(C)cc2)C(=O)C[C@@H](c2ccc(Cl)cc2)N3S(=O)(=O)c2ccccc2C)cc1 do in these assays?
TLR9-MyD88 block: -9; Myeloid diff 2: inactive; NOD2-RIPK2 inh: -5

How did O=[N+]([O-])CC(c1ccccc1)c1c[nH]c2ccccc12 (stereo not given) do in these assays?
Myeloid diff 2: active; NOD2-RIPK2 inh: -2; Myeloid diff CP1: inactive; GFP autofluor: 0

What do the screens show for `CC1=CC(=O)C=CC1=Nc1ccc(N(C)C)cc1`?
Myeloid diff 2: inconclusive; NOD2-RIPK2 inh: -11

Results for O=C(CSc1ccc(F)cc1)N1CCN(S(=O)(=O)c2ccccc2)CC1 ?
TLR9-MyD88 block: 6; Myeloid diff 2: inactive; TLR4-MyD88 BLA: -10; NOD2-RIPK2 inh: -5

Results for CCN(c1ccccc1)S(=O)(=O)c1ccc(N)c(OC)c1 ?
TLR9-MyD88 block: 10; Myeloid diff 2: inactive; TLR4-MyD88 BLA: -9; NOD2-RIPK2 inh: -2
